Tested on: Vero E6 infected with SARS-CoV-2
Test: inhibition of SARS-CoV-2 cytopathic effect; higher = more antiviral protection, active = above 15
Details: 48 h

Measured: inhibition of SARS-CoV-2 cytopathic effect

O=C(O)Cc1cccc(OCCCN(Cc2cccc(C(F)(F)F)c2Cl)CC(c2ccccc2)c2ccccc2)c1
inactive: 1 nM 0.26% | 8.33 nM 0.75% | 100 nM 2.25% | 833.33 nM 0.38% | 10000 nM 8.79%

Cc1cc(-c2ccc(/N=N/c3ccc4c(S(=O)(=O)O)cc(S(=O)(=O)O)c(N)c4c3O)c(C)c2)ccc1/N=N/c1ccc2c(S(=O)(=O)O)cc(S(=O)(=O)O)c(N)c2c1O [evans-blue]
inactive: 1 nM -1.16% | 8.33 nM -4.89% | 100 nM 2.16% | 833.33 nM -0.35% | 10000 nM -17.6%

Cn1cc(-c2ccc3nnc(Sc4ccc5ncccc5c4)n3n2)cn1
inactive: 1 nM 0.46% | 8.33 nM -0.33% | 100 nM -1.37% | 833.33 nM -0.25% | 10000 nM 3.33%

c1ccc(C2CN3CCSC3=N2)cc1 (stereo not given) [tetramisole]
inactive: 1 nM 0.71% | 8.33 nM 1.55% | 100 nM 0.335% | 833.33 nM 6.51% | 10000 nM 2.84%

NC(=O)c1cnccn1 [pyrazinamide]
inactive: 1 nM -9.22% | 8.33 nM -8.44% | 100 nM -5.67% | 833.33 nM -9.11% | 10000 nM -9.96%

O=C1NC(=O)c2cc(Nc3ccccc3)c(Nc3ccccc3)cc21
inactive: 1 nM -1.24% | 8.33 nM 1.7% | 100 nM -0.24% | 833.33 nM 0.41% | 10000 nM 1.85%

COc1ccc(C(CN(C)C)C2(O)CCCCC2)cc1 (stereo not given) [venlafaxine]
inactive: 1 nM 0.56% | 8.33 nM 0.96% | 100 nM 1.86% | 833.33 nM -0.35% | 10000 nM -0.29%

From the supplement of paper PMC13380429
